# Only some compounds are listed: those with a hit (about 2.5% of all), similar ones and a draw of the others.
# POLI inh: inhibitors of human DNA polymerase iota; Q9UNA4; Pol iota fluorescent replication assay, 10 min; Potency, µM (highest dose often 115 µM), without a hit: at the top dose activity, negative = inhibition, usual class: inhibitors; 1% of 390,000 active
#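 Pol iota at 10 nM preincubated 15 min with compounds at room temperature; reaction started with fluorescent substrate, 50 nM final. Fluorescence read kinetically at 0 and 10 min; buffer-only wells as negative control.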
# POLK inh: inhibitors of human DNA polymerase kappa; Q9UBT6; purified Pol kappa, fluorescent DNA synthesis assay, 10 min; Potency, µM (highest dose often 107 µM), for inactives: at the top dose activity, negative = inhibition, usual class: inhibitors; 0.53% of 400,000 active; note: % is set by controls: 0 for no effect and ±100 for the full control effect
#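 50 nM final substrate added after 15 min RT preincubation of 10 nM Pol kappa with compound; fluorescence read at 0 and 10 min.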
# POLH inh: DNA polymerase eta (human) inhibition. recombinant Pol eta, fluorescent DNA replication assay. AID 588591. 1.2% of 390,000 active. Potency, µM (titrated, usually from 114 µM), for the others: at the highest dose activity change, negative = inhibition, hits mostly inhibitors; note: % is set by controls: 0 for no effect and ±100 for the full control effect
#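 Pol eta at 10 nM preincubated with compounds 15 min at room temperature; reaction started with fluorescent substrate (50 nM final) and read kinetically at 0 and 10 min.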
# Pol beta inh: blocks human DNA polymerase beta activity; P06746; Pol beta primer extension/strand displacement, fluorescence kinetic; Potency, µM (doses to about 114 µM), inactives show top-dose activity change, negative = inhibition, most hits filed as inhibitors; 1.3% of 340,000 active; note: % is set by controls: 0 for no effect and ±100 for the full control effect
#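 Pol beta (10 nM) was preincubated with compound for 15 min at room temperature. The reaction was then started with 50 nM substrate and read immediately and after a further 10 min at room temperature.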
# L3MBTL1 block: blocks human L3MBTL1; Q9Y468; AlphaScreen L3MBTL1–H3K9me1 peptide binding; Potency, µM (titrated, usually from 57.1 µM), for inactives: at the top dose activity, negative = inhibition, most hits filed as inhibitors; 0.66% of 230,000 active; note: % is set by controls: 0 for no effect and ±100 for the full control effect; nearly all actives have a fitted effect of over 60% in size
#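 AlphaScreen proximity signal between nickel-chelate acceptor and streptavidin donor beads (final 10 ug/mL) reports binding of 50 nM L3MBTL1 to 75 nM biotin-H3 K9me1 peptide; complex incubated with compounds 30 min at room temperature; cefsulodin titration as control.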
# WRN helicase inh: inhibitors of human WRN helicase; WRN helicase unwinding, fluorescent forked duplex, kinetic; 0.46% of 360,000 active; Q14191; Potency, µM (titrated, usually from 114 µM), without a hit: at the top dose activity change, negative = inhibition, hits mostly inhibitors; note: % is set by controls: 0 for no effect and ±100 for the full control effect; nearly all actives have a fitted effect of over 55% in size
#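 WRN at 20 nM final preincubated with compound 15 min at room temperature; reaction started with 100 nM fluorophore/quencher forked duplex oligonucleotide and 2 mM ATP final. Unwinding followed kinetically by red fluorescence (ex 525, em 598 nm).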
# The depositor's hits bear a star; ? = inconclusive; · = no result given; ! = a repeat was not active; [ ] = another dose, or the depositor's remark. Calls come from the whole dose curve; as a rule, active = well fitted curve in the direction sought with a large enough effect; inconclusive = small, poorly fitted or top-dose-only effect, or another doubt; inactive = no such curve, though single readings can be large; an effect the other way counts as inactive or inconclusive. Potency is the fitted concentration of half-maximal effect.
SMILES,POLI inh,POLK inh,POLH inh,Pol beta inh,L3MBTL1 block,WRN helicase inh
O=c1c2ccccc2nc(/C=C\c2ccccc2[N+](=O)[O-])n1-c1ccccc1O,22%,-13%,-4%,-16%,?,-28%
c1ccc2nc3ccccc3cc2c1,?,-10%[60.1 µM],·,·,·,·
CN1/C(=C\C=C\C2=[N+](C)c3ccc4ccccc4c3C2(C)C)C(C)(C)c2ccccc21,·,·,·,79µM*,16µM*,·
O=C1CCCC2=C1C(c1cccnc1)Nc1ccccc1N2 (stereo not drawn),11%,-4%,-10%,16%,-6%,3%
O=C1NC(=O)N(Cc2ccccc2)C(=O)/C1=C/c1cnc(-c2ccccc2)nc1,28%,-7%,-13%,7%,·,?
Cc1ccc2c(c1)N(N=O)CCC2,27%,-2%,89µM*,3%,7%,-31%[57.1 µM]
CCN(CC)c1ccc(N=Cc2c(O)n(Cc3ccco3)c(=O)[nH]c2=O)cc1,52%,-10%,-18%,29%,1%,0%
CC(C)C(C)(NC(=O)c1cccn(Cc2ccc3c(c2)OC(F)(F)O3)c1=O)C(N)=O (stereo not drawn),21%,-8%,0%,5%,-14%,-1%
Cc1ccc(/C=C2/C(=O)NC(=O)N(Cc3ccc(F)cc3)C2=O)o1,·,·,·,25%,·,·
CC/C(CC(c1ccccc1)c1c(O)c2ccccc2oc1=O)=N\NC(N)=S (stereo not drawn),?,?,28µM*,?,-10%,-22%
Cc1ccc(N2C(=O)/C(=C/c3ccc(CN(CCC#N)S(C)(=O)=O)o3)C(=O)NC2=S)cc1C,·,·,·,20µM*,?,·
O=C(O)CSCC(=O)N(Cc1ccccc1)c1nc(-c2ccccc2)c(-c2ccccc2)s1,50µM*,?,?,50µM*,·,-30%
CCCCCn1c(NC(=O)c2ccco2)c(C(=O)OCC)c2nc3ccccc3nc21,1.4µM*,-18%,22µM*,-8%,9%,?
O=C1CCC2(O)C3Cc4ccc(O)c5c4C2(CCN3Cc2ccoc2)C1O5 (stereo not drawn),·,·,28µM*,·,·,-21%
CC1COC2=C1C(=O)C(=O)c1c2ccc2c1CCCC2(C)C (stereo not drawn),·,28µM*,·,·,·,·
CC(C)(C)c1ccc(C(=O)C2CCCN(C3CCC3)C2)cc1 (stereo not drawn),68%,-1%,-18%,-6%,-9%,3%
CNC(=O)O/N=C(/C)SC,·,-5%[60.1 µM],·,·,·,·
CC1CCc2c(sc3nc(CSc4n[nH]c(N)n4)[nH]c(=O)c23)C1 (stereo not drawn),1%,-7%,?,-1%,3%,-3%
C[C@H]1COC2=C1C(=O)C(=O)c1c2ccc2c1CCCC2(C)C,22µM*,?,35µM*,22µM*,?,?
Cc1ccc(-c2nc(N(C)C3CCN(C)CC3)c3ccccc3n2)cc1,?,-8%,1%,28µM*,·,-12%
CCCCC/C=C\C/C=C\C/C=C\C/C=C\CCCC(=O)NCc1ccoc1,·,7.9µM*,·,·,·,·
COc1ccc(NC(=O)CCS(=O)(=O)c2ccc3c(c2)oc(=O)n3C)cc1OC,32%,4%,-17%,2%,·,-5%
CC(=O)c1c(COC(=O)c2cccnc2)nc2ccccc2[n+]1[O-],29%,-13%,?,-8%,-1%,-13%
O=c1c2ccccc2[se]n1-c1ccccc1,?,10%[60.1 µM],-6%,3.2µM*!,-6%,-17%[11.6 µM]
Oc1c(Cl)cc(Cl)cc1CN1CCN(Cc2ccccc2)CC1,32µM*,-13%,-5%,11%,2%,-26%
CN1CCC(N(C)c2ncnc3ccc(Br)cc23)CC1,27%,-5%,-4%,?,-9%,6%
Cc1cccc(N2C(=O)NC(=O)/C(=C\C=C\c3ccco3)C2=O)c1,13µM*,-94%,?,?,?,-34%

# High-throughput results as filed in PubChem.
